{"source": "ChEMBL document CHEMBL3433997", "about": "“St. Jude Leishmania screening dataset” (2016)", "format_in_all_cases": "functional", "key": {"[1]": {"molecular_target": "Solute carrier family 2, facilitated glucose transporter member 1 (Homo sapiens) (UniProt P11166)", "sequence (P11166 whole entry)": "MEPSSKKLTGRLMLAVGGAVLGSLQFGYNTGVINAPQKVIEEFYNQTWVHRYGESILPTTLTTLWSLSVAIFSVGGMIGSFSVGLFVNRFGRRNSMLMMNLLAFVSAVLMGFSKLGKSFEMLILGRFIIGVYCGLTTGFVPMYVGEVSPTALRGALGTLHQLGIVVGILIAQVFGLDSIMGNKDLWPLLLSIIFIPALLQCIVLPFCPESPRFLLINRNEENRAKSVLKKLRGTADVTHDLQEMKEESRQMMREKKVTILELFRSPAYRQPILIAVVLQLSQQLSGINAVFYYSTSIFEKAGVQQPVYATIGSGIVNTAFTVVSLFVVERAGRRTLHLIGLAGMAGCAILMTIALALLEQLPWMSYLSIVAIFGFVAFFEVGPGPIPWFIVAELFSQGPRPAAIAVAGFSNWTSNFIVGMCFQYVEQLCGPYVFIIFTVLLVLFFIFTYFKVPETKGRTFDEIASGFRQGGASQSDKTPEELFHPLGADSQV", "assay": "ST_JUDE_LEISH: Cytotoxicity at 2uM final concentration against transgenic Leishmania Mexicana promastigotes LmGLUT1 that are glucose transport deficient and complemented with the human glucose transporter GLUT1. Activity is measured by DNA content using SYBR green in vitro"}, "[2]": {"molecular_target": "Hexose transporter 1 (Plasmodium falciparum) (UniProt O97467)", "assay": "ST_JUDE_LEISH: Cytotoxicity at 2uM final concentration against transgenic Leishmania Mexicana promastigotes LmPfHT that are glucose transport deficient and complemented with the Plasmodium falciparum hexose transporter. Activity is measured by DNA content using SYBR green in vitro"}, "[3]": {"molecular_target": "Glucose transporter (Leishmania mexicana) (UniProt O61059)", "assay": "ST_JUDE_LEISH: Cytotoxicity at 2uM final concentration against transgenic Leishmania Mexicana promastigotes LmGT2 that are glucose transport deficient and complemented with the L. Mexicana glucose transporter 2. Activity is measured by DNA content using SYBR green in vitro"}}}
{"compound": "COc1cc(-c2ccc(-c3cnc(N)nc3OC)[nH]2)cc(OC)c1OC", "values": [{"measurement": "inhibition", "setting": "[1]", "result": 5.61, "unit": "%"}, {"measurement": "inhibition", "setting": "[2]", "result": 5.42, "unit": "%"}, {"measurement": "inhibition", "setting": "[3]", "result": 2.7, "unit": "%"}]}
{"compound": "Oc1ccc(CCNc2nc(NCCCOc3ccccc3-c3ccc(C(F)(F)F)cc3)nc(N3CCNCC3)n2)cc1", "values": [{"measurement": "inhibition", "setting": "[1]", "result": -0.03, "unit": "%"}, {"measurement": "inhibition", "setting": "[2]", "result": -1.9, "unit": "%"}, {"measurement": "inhibition", "setting": "[3]", "result": -0.21, "unit": "%"}]}
{"compound": "CN1CCN(CCCN(Cc2ccc(-c3cccc(CNC4CCCC4)c3)cc2)C(=O)Nc2ccccc2)CC1", "values": [{"measurement": "inhibition", "setting": "[1]", "result": 9.1, "unit": "%"}, {"measurement": "inhibition", "setting": "[2]", "result": 3.98, "unit": "%"}, {"measurement": "inhibition", "setting": "[3]", "result": 5.53, "unit": "%"}]}
{"compound": "CC(=O)Nc1ccc(CN2Cc3ccc(NC(=O)Nc4ccc(Oc5ccccc5)cc4)cc3C2)s1", "values": [{"measurement": "inhibition", "setting": "[1]", "result": 1.61, "unit": "%"}, {"measurement": "inhibition", "setting": "[2]", "result": -0.21, "unit": "%"}, {"measurement": "inhibition", "setting": "[3]", "result": 1.94, "unit": "%"}]}
{"compound": "COc1cc(CNCCCCCCNCc2cc(OC)c(OC)c3ccccc23)c2ccccc2c1OC", "values": [{"measurement": "inhibition", "setting": "[1]", "result": 4.44, "unit": "%"}, {"measurement": "inhibition", "setting": "[2]", "result": 4.27, "unit": "%"}, {"measurement": "inhibition", "setting": "[3]", "result": 3.2, "unit": "%"}]}
{"compound": "Nn1c(=O)oc2ccc(Cl)cc2c1=O", "values": [{"measurement": "inhibition", "setting": "[1]", "result": 4.15, "unit": "%"}, {"measurement": "inhibition", "setting": "[2]", "result": 10.4, "unit": "%"}, {"measurement": "inhibition", "setting": "[3]", "result": 10, "unit": "%"}]}
{"compound": "COC(=O)c1ccc(CCC(C)NCC(O)c2cccc(C(F)(F)F)c2)cc1", "note": "(centres undefined)", "values": [{"measurement": "inhibition", "setting": "[1]", "result": 0.8, "unit": "%"}, {"measurement": "inhibition", "setting": "[2]", "result": 0.12, "unit": "%"}, {"measurement": "inhibition", "setting": "[3]", "result": 3.23, "unit": "%"}]}
{"compound": "c1ccc(-c2cccnn2)cc1", "values": [{"measurement": "inhibition", "setting": "[1]", "result": 1.25, "unit": "%"}, {"measurement": "inhibition", "setting": "[2]", "result": 1.26, "unit": "%"}, {"measurement": "inhibition", "setting": "[3]", "result": 1.72, "unit": "%"}]}
{"compound": "Cc1cc(NC(=O)NCCN2CCC(NS(=O)(=O)c3cccc(Br)c3)C2)c2ccccc2n1", "note": "(centres undefined)", "values": [{"measurement": "inhibition", "setting": "[1]", "result": 1.93, "unit": "%"}, {"measurement": "inhibition", "setting": "[2]", "result": 0.98, "unit": "%"}, {"measurement": "inhibition", "setting": "[3]", "result": 0.42, "unit": "%"}]}
{"compound": "O=C(Nc1ccc(Cl)cc1)Nc1ccc(-c2ccc(-c3nc4ccccc4[nH]3)cc2)cc1", "values": [{"measurement": "inhibition", "setting": "[1]", "result": 2.4, "unit": "%"}, {"measurement": "inhibition", "setting": "[2]", "result": 3.97, "unit": "%"}, {"measurement": "inhibition", "setting": "[3]", "result": 0.96, "unit": "%"}]}
{"compound": "CCOC(=O)c1c(C)noc1Nc1ccc(OC)cc1", "values": [{"measurement": "inhibition", "setting": "[1]", "result": 1.87, "unit": "%"}, {"measurement": "inhibition", "setting": "[2]", "result": 2.32, "unit": "%"}, {"measurement": "inhibition", "setting": "[3]", "result": 2.21, "unit": "%"}]}
{"compound": "CC[C@H](NC(=O)c1c(CCCN2CCN(c3ccccc3)CC2)c(-c2ccccc2)nc2cc(O)ccc12)c1ccccc1", "values": [{"measurement": "inhibition", "setting": "[1]", "result": 7.88, "unit": "%"}, {"measurement": "inhibition", "setting": "[2]", "result": 6.19, "unit": "%"}, {"measurement": "inhibition", "setting": "[3]", "result": 10.9, "unit": "%"}]}
{"compound": "O=C(NCCN1CCOCC1)c1ccc(CNC(=O)c2ccc(O)c(-c3ccc(Cl)c(Cl)c3)c2)cc1", "values": [{"measurement": "inhibition", "setting": "[1]", "result": 1.82, "unit": "%"}, {"measurement": "inhibition", "setting": "[2]", "result": 2.76, "unit": "%"}, {"measurement": "inhibition", "setting": "[3]", "result": 1.84, "unit": "%"}]}
